Luc counter = blocks Kinase-Glo luciferase, a counter-screen artifact; Q27757; Kinase-Glo luciferase, ATP luminescence, 8 min; 200,000 tested, 0.28% active; Potency, µM (highest dose often 38.3 µM), usual class: inhibitors; also: nearly all actives have a fitted effect of over 60% in size
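Luminescence was the read-out, taken after 8-minute incubation at ambient temperature. Luciferase turned over luciferin with 10 uM ATP in imidazole pH 7.2 buffer containing KCl, MgCl2, Tween 20 and BSA.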
HTT aggregate = inhibitors of mutant huntingtin aggregate formation in PC12 cells | PC12 HttQ103-GFP aggregates, Acumen cytometry, 40 h | Potency, µM (titrated, usually from 46.1 µM), hits mostly inhibitors | 220,000 tested, 1.1% active | AID 1688; also: nearly all actives have a fitted effect of over 60% in size
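PC12/HTTQ103-GFP, ecdysone-inducible; teb 100 nM; cpd qHTS titration; GFP aggregates read on laser cytometer, Ex 488/Em 500-530 nm.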
LMNA splice mod = changes lamin A minigene splicing in HeLa cells; HeLa LMNA splicing GFP/RFP minigene ratio, 48 h; Potency, µM (titrated, usually from 46.1 µM), actives largely listed as inhibitors; 200,000 tested, 0.01% active; AID 1487; active = well fitted inhibition curve with a large enough effect in the signal ratio, with a control signal flat, not every such curve was filed as active; inconclusive = small, poorly fitted or top-dose-only effect, or effect the other way, or a change in a side signal; the % refers to the signal ratio
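Read-out is the ratio of GFP to DsRed2 object intensity, acquired by 488 nm laser-scanning cytometry on HeLa lamin A-EGFP minigene reporter cells. Compound incubation 48 hrs at 37 °C in Opti-MEM with 2% FBS; DMSO 0.5% final.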
HTT ATP protect = protects HTT-Q103 PC12 cells, measured by ATP; PC12 HTT-Q103 induced, cytoprotection, ATP luminescence, 40 h; Potency, µM (doses to about 56.4 µM), usual class: activators; 230,000 tested, 0.14% active; AID 1471; also: nearly all actives have a fitted effect of over 45% in size
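PC12 cells with ecdysone-inducible HTT exon 1 Q103-GFP, induced with 100 nM tebufenozide and co-treated with library compounds in a dose series (1536-well, 1500 cells/well). Cytoprotection read as ATP content by ATPlite luminescence.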
HPGD block = blocks human HPGD enzyme activity; P15428; purified HPGD, NADH fluorescence kinetic, PGE2 substrate; Potency, µM, most hits filed as inhibitors; 150,000 tested, 4.3% active; AID 894; active = well fitted inhibition curve with a large enough effect, not every such curve was filed as active; inconclusive = small, poorly fitted or top-dose-only effect, or another doubt; inactive = no such curve, though single readings can be large or run the other way
Target sequence (P15428 whole entry, looked up): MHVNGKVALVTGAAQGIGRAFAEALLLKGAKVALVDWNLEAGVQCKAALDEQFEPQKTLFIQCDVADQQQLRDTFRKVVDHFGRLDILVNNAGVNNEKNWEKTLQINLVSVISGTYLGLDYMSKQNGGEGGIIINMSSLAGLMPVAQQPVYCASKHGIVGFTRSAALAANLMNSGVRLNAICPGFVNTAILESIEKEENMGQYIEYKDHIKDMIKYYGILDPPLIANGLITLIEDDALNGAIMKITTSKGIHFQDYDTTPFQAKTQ
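20 nM HPGD preincubated 15 min at room temperature with compound in 50 mM Tris-HCl pH 8, 0.01% Tween 20. Started with 1 mM NAD+ and 30 uM prostaglandin E2; NADH fluorescence (360/450 nm) read 5 times over 30-s intervals, last minus first.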
ALDH1A1 inh = ALDH1A1 (human) enzyme inhibition; P00352; Purified ALDH1A1, NADH fluorescence, propionaldehyde substrate; Potency, µM (top dose mostly 75.3 µM), usual class: inhibitors; 220,000 tested, 7.3% active; AID 1030; active = well fitted inhibition curve with a large enough effect, not every such curve was filed as active; inconclusive = small, poorly fitted or top-dose-only effect, or another doubt; inactive = no such curve, though single readings can be large or run the other way
Large screens that a line does not name were inactive; ! = not active in a repeat. This is a sample that favours compounds with a hit; in the whole collection about 9% have one here. Unless noted, calls follow the shape of the dose curve; as a rule, active = well fitted curve in the direction sought with a large enough effect; inconclusive = small, poorly fitted or top-dose-only effect, or another doubt; inactive = no such curve, though single readings can be large; an effect the other way counts as inactive or inconclusive.

Nc1nc(SCC(=O)Nc2cc(C(F)(F)F)ccc2N2CCOCC2)n[nH]1	ALDH1A1 inh 22µM (no result: HPGD block)
CN1CCN(c2ccccc2NC(=O)c2ccc(-c3cccc([N+](=O)[O-])c3)o2)CC1	none
Cc1ccc2oc(=O)cc(CN3CCN(C/C=C/c4ccccc4)CC3)c2c1	none (no result: Luc counter, LMNA splice mod, HPGD block, ALDH1A1 inh)
COCCCNC(=O)C1CCCN(C(=O)Nc2ccc(OC)cc2)C1 (centres undefined)	none
CCCc1cc(=O)[nH]c(SCC(=O)C(C)(C)C)n1	none
Cc1n[nH]c(C)c1Sc1ccccc1N=Cc1cc(Cl)cc([N+](=O)[O-])c1O	ALDH1A1 inh inconclusive
Cc1cccc(NC(=O)CSc2nnc(CNC(=O)c3ccc(S(=O)(=O)N(C)C)cc3)n2-c2ccc(F)cc2)c1	ALDH1A1 inh inconclusive
O=C(COC(=O)c1cc[n+]([O-])cc1)Nc1cccc(Cl)c1Cl	LMNA splice mod inconclusive (no result: HPGD block)
O=C(c1ccc(Cl)cc1)N1CCCOC1	HPGD block 8.9µM
O=c1[nH]c2cc([N+](=O)[O-])c([N+](=O)[O-])cc2[nH]c1=O	LMNA splice mod inconclusive, HPGD block 32µM!
CC(=O)c1cc(CC=C(C)C)c(O)c(CC=C(C)C)c1O	none
Cn1c(=O)c2[nH]c(=O)cnc2n(C)c1=S	ALDH1A1 inh 20µM (no result: HPGD block)
CCCc1nnc(NC(=O)Cn2c(=O)oc3ccccc32)s1	HPGD block 28µM, ALDH1A1 inh 10µM
CCOc1ccccc1N1CCN(c2nc(N)c(C#N)c(CC#N)c2C#N)CC1	ALDH1A1 inh 20µM
O=C1c2ccccc2C(=O)N1c1cccc(-c2nc3ccccc3o2)c1	none
Cc1ccc(-c2noc(CCC(=O)N3CCCC3)n2)cc1	LMNA splice mod inconclusive, HPGD block 25µM
CCOC(=O)N(CC)OC(=O)Nc1ccc(Cl)cc1	ALDH1A1 inh 4.5µM
O=c1c2ccccc2nc(N/N=C/c2c(O)ccc3ccccc23)n1O	HTT aggregate inconclusive, LMNA splice mod inconclusive, HPGD block 22.4µM, ALDH1A1 inh inconclusive
O=C(Cl)c1cccc([N+](=O)[O-])c1	ALDH1A1 inh 11µM (no result: Luc counter, HTT aggregate, LMNA splice mod)
CN(C)CCNc1ncnc2c1cnn2-c1ccc(Cl)cc1	none
CCOc1ccc(N2C(=O)/C(=C/c3ccco3)N(C)C2=S)cc1	ALDH1A1 inh inconclusive
O=C1Nc2ccccc2/C1=C/C(=O)c1cccs1	HTT aggregate inconclusive, HPGD block inconclusive, ALDH1A1 inh inconclusive
N#C/C(=C/c1cn(CC(=O)O)c2ccccc12)C(=O)Nc1ccccc1	LMNA splice mod inconclusive, ALDH1A1 inh 25µM (no result: HPGD block)
COc1ccccc1NS(=O)(=O)c1cc(NC(=O)Nc2ccccc2)ccc1N1CCCCC1	HTT aggregate inconclusive, LMNA splice mod inconclusive, HPGD block 25µM, ALDH1A1 inh 18µM
CCCc1cc(=O)oc2cc(C)c(CN3CCCC3)c(O)c12	ALDH1A1 inh 35.5µM
CCSc1nnc(NC(=O)c2nn(C(C)C)c(=O)c3ccccc23)s1	HTT aggregate inconclusive, ALDH1A1 inh 25.1µM
O=C(O)[C@H](CSCc1ccccc1)NS(=O)(=O)c1ccc(F)cc1	none
CC(=O)CC(=O)Nc1cccc2c1CCCC2	ALDH1A1 inh inconclusive
CCc1ccc(NC(=O)/C(C#N)=C/c2cn(CC(=O)O)c3ccccc23)cc1	none (no result: LMNA splice mod, HPGD block)
COc1ccc(OCC(=O)NNC(=O)C(=O)Nc2ccc(C)cc2)cc1	none (no result: HTT ATP protect)
O=C(COc1ccc([N+](=O)[O-])cc1)NCCc1nc2ccccc2[nH]1	none (no result: Luc counter, LMNA splice mod, HPGD block, ALDH1A1 inh)
Cc1c(C(=S)NC(=O)C2CC2)c(=O)n(-c2ccccc2)n1C	ALDH1A1 inh 18µM (no result: HPGD block)
CCOC(=O)C1=C(C)NC(=O)NC1/C=C/c1ccccc1OC (centres undefined)	none (no result: LMNA splice mod, HPGD block)
CCn1nnnc1SCC(=O)Nc1nc(-c2cccs2)cs1	ALDH1A1 inh 3.2µM
CCOC(=O)N1CCN(c2c(NCCc3ccc(OC)c(OC)c3)c(=O)c2=O)CC1	ALDH1A1 inh inconclusive
COc1ccccc1S(=O)(=O)Nc1cc(S(=O)(=O)N2CCCCC2)ccc1N1CCOCC1	ALDH1A1 inh 13µM (no result: HPGD block)
O=S(=O)(NCCSc1nnnn1-c1ccccc1)c1cccs1	ALDH1A1 inh 13µM
CCOC(=O)C1CCN(C(c2cc3ccc(C)cc3[nH]c2=O)c2nnnn2C2CCCCC2)CC1 (centres undefined)	ALDH1A1 inh inconclusive

Compound activity from PubChem.
